# Source: the supplement of paper PMC8728848
# This excerpt belongs to a sample that is enriched for the strongest signals.
# Experiments:
# Experiment in all cases: glycan array binding signal (z-score within array); higher = stronger binding
# Gal3S(b1-4)Glc = settings: glycan notation: IUPAC condensed, linker removed
# Procedure, shortened: (§1)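 Glycan array binding is given as a within-array Z-score, which can be read as non-binding when negative. The arrays, 3228 of them, came from the Consortium for Functional Glycomics database and were retained only where the protein sequence was available. Z-scores were averaged across arrays of the same protein sequence at different concentrations or buffers and across linkers.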
# GalNAc(a1-3)GalNAc = settings: glycan notation: IUPAC condensed, linker removed
# Procedure, shortened: as §1
# Gal6S(b1-3)GlcNAc = settings: glycan notation: IUPAC condensed, linker removed
# Procedure, shortened: as §1
# Gal3S6S(b1-4)GlcNAc = settings: glycan notation: IUPAC condensed, linker removed
# Procedure, shortened: as §1
# [1] = test system: Gal3S(b1-4)[Fuc(a1-3)]Glc; settings: glycan notation: IUPAC condensed, linker removed
# Procedure, shortened: as §1
# [2] = test system: Glc(a1-4)Glc(a1-4)Glc(a1-4)Glc; settings: glycan notation: IUPAC condensed, linker removed
# Procedure, shortened: as §1
# [3] = test system: Glc(a1-6)Glc(a1-6)Glc(a1-6)Glc; settings: glycan notation: IUPAC condensed, linker removed
# Procedure, shortened: as §1
# [4] = test system: GalNAc(b1-3)Gal(a1-4)Gal(b1-4)GlcNAc; settings: glycan notation: IUPAC condensed, linker removed
# Procedure, shortened: as §1
# GalNAc(b1-3)GalNAc = settings: glycan notation: IUPAC condensed, linker removed
# Procedure, shortened: as §1
# Gal6S(b1-4)GlcNAc = settings: glycan notation: IUPAC condensed, linker removed
# Procedure, shortened: as §1
# GalNAc(a1-3)Gal = settings: glycan notation: IUPAC condensed, linker removed
# Procedure, shortened: as §1
# Gal4S6S(b1-4)GlcNAc = settings: glycan notation: IUPAC condensed, linker removed
# Procedure, shortened: as §1
# [5] = test system: GalNAc(b1-4)GlcNAc(b1-2)Man(a1-3)[GalNAc(b1-4)GlcNAc(b1-2)Man(a1-6)]Man(b1-4)GlcNAc(b1-4)GlcNAc; settings: glycan notation: IUPAC condensed, linker removed
# Procedure, shortened: as §1
# Gal3S6S(b1-4)GlcNAc6S = settings: glycan notation: IUPAC condensed, linker removed
# Procedure, shortened: as §1
# Gal6S(b1-4)Glc = settings: glycan notation: IUPAC condensed, linker removed
# Procedure, shortened: as §1
# [6] = test system: Gal3S(b1-4)[Fuc(a1-3)]Glc6S; settings: glycan notation: IUPAC condensed, linker removed
# Procedure, shortened: as §1
# [7] = test system: Gal3S(b1-4)[Fuc(a1-3)]GlcNAc6S; settings: glycan notation: IUPAC condensed, linker removed
# Procedure, shortened: as §1
# [8] = test system: Gal3S(b1-4)[Fuc(a1-3)]GlcNAc; settings: glycan notation: IUPAC condensed, linker removed; mutation: R125K
# Procedure, shortened: as §1
# GalNAc(b1-6)GalNAc = settings: glycan notation: IUPAC condensed, linker removed; mutation: R125K
# Procedure, shortened: as §1
# Glc(a1-4)Glc = settings: glycan notation: IUPAC condensed, linker removed
# Procedure, shortened: as §1
# Chain of wLAT-1A (Homo sapiens), Q01650 (Q01650 whole entry): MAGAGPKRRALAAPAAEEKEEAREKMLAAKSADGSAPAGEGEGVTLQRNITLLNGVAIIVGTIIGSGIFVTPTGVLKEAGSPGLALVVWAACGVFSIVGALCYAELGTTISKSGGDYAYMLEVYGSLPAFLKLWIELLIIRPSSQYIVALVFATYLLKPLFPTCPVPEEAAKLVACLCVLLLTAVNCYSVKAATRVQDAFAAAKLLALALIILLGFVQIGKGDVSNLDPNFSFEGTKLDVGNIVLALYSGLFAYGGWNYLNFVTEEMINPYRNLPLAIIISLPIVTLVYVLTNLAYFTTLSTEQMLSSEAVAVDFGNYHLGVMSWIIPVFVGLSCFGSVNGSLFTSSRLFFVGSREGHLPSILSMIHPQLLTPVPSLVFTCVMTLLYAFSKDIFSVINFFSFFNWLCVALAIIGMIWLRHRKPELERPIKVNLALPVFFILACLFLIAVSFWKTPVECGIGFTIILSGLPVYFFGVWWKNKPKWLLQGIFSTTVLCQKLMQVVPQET
# Chain of CHI3L1 (Homo sapiens), P36222 (P36222 whole entry): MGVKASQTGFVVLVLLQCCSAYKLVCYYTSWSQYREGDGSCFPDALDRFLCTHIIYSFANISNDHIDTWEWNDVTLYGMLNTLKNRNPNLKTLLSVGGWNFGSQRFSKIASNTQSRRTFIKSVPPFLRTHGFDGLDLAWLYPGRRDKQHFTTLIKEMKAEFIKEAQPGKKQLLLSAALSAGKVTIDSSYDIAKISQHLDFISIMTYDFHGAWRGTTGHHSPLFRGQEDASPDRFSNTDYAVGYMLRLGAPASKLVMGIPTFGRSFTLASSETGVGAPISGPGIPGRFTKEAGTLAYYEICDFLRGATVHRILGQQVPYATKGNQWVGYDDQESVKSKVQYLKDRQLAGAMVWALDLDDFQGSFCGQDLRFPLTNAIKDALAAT
# Chain of Aggrecan (Rattus norvegicus), NP_071526 (chain, as listed by the source): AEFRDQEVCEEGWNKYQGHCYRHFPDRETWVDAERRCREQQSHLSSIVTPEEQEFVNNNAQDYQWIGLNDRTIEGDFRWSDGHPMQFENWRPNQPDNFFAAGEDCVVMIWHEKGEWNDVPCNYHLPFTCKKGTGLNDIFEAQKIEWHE
# Chain of PILRb (Mus musculus), Q2YSF2 (Q2YSF2 entry or part of it): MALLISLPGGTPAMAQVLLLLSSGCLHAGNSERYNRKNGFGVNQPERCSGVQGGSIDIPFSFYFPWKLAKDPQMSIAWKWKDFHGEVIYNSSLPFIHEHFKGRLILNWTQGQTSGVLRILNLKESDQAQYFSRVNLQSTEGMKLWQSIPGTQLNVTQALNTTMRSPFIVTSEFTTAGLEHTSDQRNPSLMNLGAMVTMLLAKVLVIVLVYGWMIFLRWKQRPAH
# Chain of 6RG (Lolium perenne), B9U140 (B9U140 entry or part of it): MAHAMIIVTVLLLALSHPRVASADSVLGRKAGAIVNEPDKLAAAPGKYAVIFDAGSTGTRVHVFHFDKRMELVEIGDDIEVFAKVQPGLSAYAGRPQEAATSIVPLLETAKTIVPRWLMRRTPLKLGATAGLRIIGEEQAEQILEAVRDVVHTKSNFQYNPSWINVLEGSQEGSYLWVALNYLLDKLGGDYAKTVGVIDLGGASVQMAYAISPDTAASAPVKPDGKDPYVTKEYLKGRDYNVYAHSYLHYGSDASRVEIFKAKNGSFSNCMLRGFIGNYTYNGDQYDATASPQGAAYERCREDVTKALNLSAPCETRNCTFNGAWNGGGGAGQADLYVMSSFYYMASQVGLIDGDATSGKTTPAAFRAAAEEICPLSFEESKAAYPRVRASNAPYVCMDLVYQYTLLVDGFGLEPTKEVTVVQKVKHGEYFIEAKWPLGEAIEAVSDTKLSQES
# Chain of C3b (Homo sapiens), P01024 (P01024 23-667): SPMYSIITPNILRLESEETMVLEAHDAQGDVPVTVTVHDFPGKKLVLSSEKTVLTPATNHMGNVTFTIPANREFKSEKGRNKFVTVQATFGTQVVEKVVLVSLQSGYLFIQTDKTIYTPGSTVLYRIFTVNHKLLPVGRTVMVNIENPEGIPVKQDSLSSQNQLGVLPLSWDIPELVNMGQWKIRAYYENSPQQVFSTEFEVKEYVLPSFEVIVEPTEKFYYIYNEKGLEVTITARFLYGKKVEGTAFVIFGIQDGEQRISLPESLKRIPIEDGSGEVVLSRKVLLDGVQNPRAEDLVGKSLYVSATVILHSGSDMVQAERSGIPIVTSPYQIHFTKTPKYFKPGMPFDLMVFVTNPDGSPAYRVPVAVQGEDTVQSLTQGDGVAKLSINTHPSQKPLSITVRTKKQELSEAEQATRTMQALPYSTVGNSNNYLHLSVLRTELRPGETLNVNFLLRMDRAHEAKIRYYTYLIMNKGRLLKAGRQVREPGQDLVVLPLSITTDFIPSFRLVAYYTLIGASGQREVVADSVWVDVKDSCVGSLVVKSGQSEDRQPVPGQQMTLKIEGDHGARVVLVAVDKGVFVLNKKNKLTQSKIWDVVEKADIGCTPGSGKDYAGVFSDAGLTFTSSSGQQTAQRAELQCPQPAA
# Chain of PILRa (Mus musculus), Q2YSF3 (Q2YSF3 entry or part of it): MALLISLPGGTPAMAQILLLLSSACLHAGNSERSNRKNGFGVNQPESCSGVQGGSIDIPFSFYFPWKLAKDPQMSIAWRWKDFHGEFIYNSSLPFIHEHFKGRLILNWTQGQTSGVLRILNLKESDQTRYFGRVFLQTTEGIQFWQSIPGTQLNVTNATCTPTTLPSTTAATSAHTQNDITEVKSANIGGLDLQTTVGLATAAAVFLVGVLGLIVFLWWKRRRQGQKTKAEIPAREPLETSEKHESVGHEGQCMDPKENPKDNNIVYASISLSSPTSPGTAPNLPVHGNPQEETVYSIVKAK
# Chain of CHT (Homo sapiens) (chain, as listed by the source): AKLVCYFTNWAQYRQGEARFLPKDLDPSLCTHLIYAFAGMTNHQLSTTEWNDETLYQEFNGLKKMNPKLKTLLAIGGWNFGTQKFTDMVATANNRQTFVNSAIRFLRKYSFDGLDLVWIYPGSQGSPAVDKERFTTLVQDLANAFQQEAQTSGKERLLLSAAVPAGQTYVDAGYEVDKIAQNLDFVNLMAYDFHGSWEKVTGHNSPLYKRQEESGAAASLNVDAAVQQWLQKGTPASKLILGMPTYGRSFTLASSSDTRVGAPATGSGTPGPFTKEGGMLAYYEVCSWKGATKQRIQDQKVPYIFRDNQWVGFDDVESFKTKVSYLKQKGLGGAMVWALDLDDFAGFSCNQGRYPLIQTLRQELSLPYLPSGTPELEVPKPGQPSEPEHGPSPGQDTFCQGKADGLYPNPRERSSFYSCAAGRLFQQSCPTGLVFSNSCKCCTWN
# Chain of SRLC (Mus musculus), Q8VIF6 (Q8VIF6 other isoform, or with tags, fused parts or gaps): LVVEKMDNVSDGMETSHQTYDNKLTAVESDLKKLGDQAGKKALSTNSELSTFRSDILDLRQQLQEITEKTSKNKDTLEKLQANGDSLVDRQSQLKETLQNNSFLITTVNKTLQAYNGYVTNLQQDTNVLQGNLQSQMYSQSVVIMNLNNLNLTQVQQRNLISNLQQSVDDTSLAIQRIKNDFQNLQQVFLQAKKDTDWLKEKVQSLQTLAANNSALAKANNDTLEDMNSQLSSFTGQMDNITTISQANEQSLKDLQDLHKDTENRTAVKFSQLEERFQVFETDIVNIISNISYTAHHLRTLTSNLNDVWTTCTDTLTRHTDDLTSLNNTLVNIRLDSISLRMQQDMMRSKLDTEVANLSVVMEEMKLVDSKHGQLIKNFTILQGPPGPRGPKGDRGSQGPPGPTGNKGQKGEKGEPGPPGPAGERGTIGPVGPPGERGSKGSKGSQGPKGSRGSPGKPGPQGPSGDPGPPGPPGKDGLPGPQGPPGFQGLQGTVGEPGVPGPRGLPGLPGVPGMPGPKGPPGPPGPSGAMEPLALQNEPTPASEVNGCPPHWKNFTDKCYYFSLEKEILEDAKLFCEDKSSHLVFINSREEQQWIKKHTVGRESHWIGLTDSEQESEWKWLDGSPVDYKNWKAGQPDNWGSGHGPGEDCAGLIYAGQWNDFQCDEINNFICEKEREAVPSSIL
# Chain of Avaren (Actinomycete K97) (chain, as listed by the source): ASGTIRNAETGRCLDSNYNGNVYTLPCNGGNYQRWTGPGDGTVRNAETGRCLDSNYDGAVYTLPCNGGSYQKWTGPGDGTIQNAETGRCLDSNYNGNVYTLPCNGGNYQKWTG
# Chain of Regenerating Gene IV (Homo sapiens), Q9BYZ8 (Q9BYZ8 whole entry, looked up): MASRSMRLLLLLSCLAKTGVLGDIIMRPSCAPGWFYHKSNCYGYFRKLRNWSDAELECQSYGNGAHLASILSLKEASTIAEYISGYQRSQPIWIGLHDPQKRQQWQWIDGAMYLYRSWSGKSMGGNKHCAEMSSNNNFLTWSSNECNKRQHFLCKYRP
substance,measurement,setting,value
MpAFP RI GFP (Marinomonas primoryensis),glycan array binding signal (z-score),Gal3S(b1-4)Glc,0.469
same,glycan array binding signal (z-score),GalNAc(a1-3)GalNAc,-0.566
"PILRa (Mus musculus), Q2YSF3",glycan array binding signal (z-score),Gal3S(b1-4)Glc,0.049
same,glycan array binding signal (z-score),Gal6S(b1-3)GlcNAc,1.62
"Regenerating Gene IV (Homo sapiens), Q9BYZ8",glycan array binding signal (z-score),Gal3S6S(b1-4)GlcNAc,0.332
"CHI3L1 (Homo sapiens), P36222",glycan array binding signal (z-score),[1],0.014
same,glycan array binding signal (z-score),[2],0.48
same,glycan array binding signal (z-score),[3],1.01
"PILRb (Mus musculus), Q2YSF2",glycan array binding signal (z-score),[1],0.773
same,glycan array binding signal (z-score),[4],-0.074
same,glycan array binding signal (z-score),GalNAc(b1-3)GalNAc,0.288
"wLAT-1A (Homo sapiens), Q01650",glycan array binding signal (z-score),Gal6S(b1-4)GlcNAc,3.6
same,glycan array binding signal (z-score),GalNAc(a1-3)GalNAc,6.65
same,glycan array binding signal (z-score),GalNAc(a1-3)Gal,3.46
same,glycan array binding signal (z-score),GalNAc(b1-3)GalNAc,1.87
"Aggrecan (Rattus norvegicus), NP_071526",glycan array binding signal (z-score),Gal3S6S(b1-4)GlcNAc,-0.034
same,glycan array binding signal (z-score),Gal4S6S(b1-4)GlcNAc,-0.024
same,glycan array binding signal (z-score),Gal6S(b1-4)GlcNAc,0.061
same,glycan array binding signal (z-score),[5],0.017
"6RG (Lolium perenne), B9U140",glycan array binding signal (z-score),Gal3S6S(b1-4)GlcNAc6S,2.09
same,glycan array binding signal (z-score),Gal4S6S(b1-4)GlcNAc,1.06
same,glycan array binding signal (z-score),Gal6S(b1-4)Glc,0.084
same,glycan array binding signal (z-score),GalNAc(a1-3)Gal,-0.395
Avaren (Actinomycete K97),glycan array binding signal (z-score),[3],-0.14
"HARE (Homo sapiens), Q8WWQ8",glycan array binding signal (z-score),Gal6S(b1-4)Glc,0.81
"SRLC (Mus musculus), Q8VIF6",glycan array binding signal (z-score),Gal3S6S(b1-4)GlcNAc6S,0.13
"Siglec-8 (Homo sapiens), Q9NYZ4",glycan array binding signal (z-score),[6],0.077
same,glycan array binding signal (z-score),[7],-0.171
same,glycan array binding signal (z-score),[8],0.148
same,glycan array binding signal (z-score),Gal6S(b1-4)Glc; mutation: R125K,0.06
same,glycan array binding signal (z-score),GalNAc(b1-6)GalNAc,-0.055
"C3b (Homo sapiens), P01024",glycan array binding signal (z-score),Gal3S6S(b1-4)GlcNAc,-0.743
same,glycan array binding signal (z-score),Glc(a1-4)Glc,-0.67
CHT (Homo sapiens),glycan array binding signal (z-score),"Gal3S6S(b1-4)GlcNAc; mutation: D138V, E140I",-0.059
